High-throughput results (PubChem BioAssay)
Shown are actives, neighbours in structure and some others; about 2.8% of the full set was active somewhere.
Pol eta inh: blocks human DNA polymerase eta activity; Q9Y253; 390,000 compounds, 1.2% hits; recombinant Pol eta, fluorescent DNA replication assay; Potency, µM (doses to about 114 µM), for inactives: at the top dose activity change, negative = inhibition, actives largely listed as inhibitors; note: potency is the fitted concentration of half-maximal effect; % is set by controls: 0 for no effect and ±100 for the full control effect
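Pol eta at 10 nM preincubated with compounds 15 min at room temperature; reaction started with fluorescent substrate (50 nM final) and read kinetically at 0 and 10 min.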
Pol kappa inh: inhibitors of human DNA polymerase kappa. Potency, µM (top dose mostly 107 µM), for the others: top-dose activity, negative = inhibition, most hits filed as inhibitors. Q9UBT6. purified Pol kappa, fluorescent DNA synthesis assay, 10 min. 400,000 compounds, 0.53% hits; note: potency is the fitted concentration of half-maximal effect; % is set by controls: 0 for no effect and ±100 for the full control effect
Target sequence (Q9UBT6 whole entry, looked up): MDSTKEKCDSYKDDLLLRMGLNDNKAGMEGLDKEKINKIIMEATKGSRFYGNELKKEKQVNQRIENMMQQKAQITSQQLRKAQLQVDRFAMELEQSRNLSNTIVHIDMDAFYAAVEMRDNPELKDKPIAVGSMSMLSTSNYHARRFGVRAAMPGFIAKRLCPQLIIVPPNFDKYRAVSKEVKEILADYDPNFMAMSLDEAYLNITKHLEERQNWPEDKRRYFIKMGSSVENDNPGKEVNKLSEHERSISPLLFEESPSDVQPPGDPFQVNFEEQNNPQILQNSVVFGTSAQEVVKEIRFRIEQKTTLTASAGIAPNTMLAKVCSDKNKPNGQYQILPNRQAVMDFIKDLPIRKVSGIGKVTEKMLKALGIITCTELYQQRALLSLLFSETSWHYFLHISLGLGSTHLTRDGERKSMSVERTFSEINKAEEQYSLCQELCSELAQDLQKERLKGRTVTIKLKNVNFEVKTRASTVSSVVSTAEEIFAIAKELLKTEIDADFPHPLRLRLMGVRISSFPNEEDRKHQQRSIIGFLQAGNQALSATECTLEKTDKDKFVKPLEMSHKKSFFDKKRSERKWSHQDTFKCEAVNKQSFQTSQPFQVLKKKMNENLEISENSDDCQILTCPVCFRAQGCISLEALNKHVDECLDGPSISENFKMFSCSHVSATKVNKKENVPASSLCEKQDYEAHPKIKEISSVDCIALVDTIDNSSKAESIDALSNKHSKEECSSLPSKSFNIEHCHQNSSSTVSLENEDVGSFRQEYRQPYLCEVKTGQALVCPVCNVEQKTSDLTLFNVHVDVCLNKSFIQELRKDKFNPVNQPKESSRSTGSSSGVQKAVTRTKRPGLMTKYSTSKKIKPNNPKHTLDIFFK
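Here, compound and 10 nM enzyme are combined for 15 min at room temperature; adding 50 nM substrate (final) starts DNA synthesis, tracked by fluorescence at 0 and 10 min against buffer-only wells.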
POLB inh: inhibitors of human DNA polymerase beta. P06746. Pol beta primer extension/strand displacement, fluorescence kinetic. Potency, µM (titrated, usually from 114 µM), without a hit: at the top dose activity change, negative = inhibition, hits mostly inhibitors. 340,000 compounds, 1.3% hits; note: potency is the fitted concentration of half-maximal effect; % is set by controls: 0 for no effect and ±100 for the full control effect
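Enzyme-only controls used 10 nM Pol beta; buffer lacking enzyme served as negative control. Compound preincubated 15 min, then 50 nM substrate added; 0 and 10 min reads at room temperature.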
PI5P4K alpha inh: blocks human PI5P4K alpha kinase activity. PI5P4Kalpha enzyme, ADP-Glo luminescence, 60 min; stronger effect = lower value. max response, %. 330,000 compounds, 1.2% hits; active = max response of -50% or lower; inconclusive = between -30% and -50%; inactive = -30% or higher; note: value at the top dose of about 77 µM; % is set by controls: 0 for no effect and ±100 for the full control effect
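qHTS, 1536-well: enzyme/substrate mix, compound by pin tool, 5 microM ATP final; RT 60 min; ADP-Glo reagents 1 (45 min) then 2 (30 min); luminescence.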
WRN inhibitor: WRN helicase (human) inhibition. Q14191. WRN helicase unwinding, fluorescent forked duplex, kinetic. Potency, µM (series often up to 114 µM), without a hit: at the top dose activity change, negative = inhibition, most hits filed as inhibitors. 360,000 compounds, 0.46% hits. AID 651768; note: potency is the fitted concentration of half-maximal effect; % is set by controls: 0 for no effect and ±100 for the full control effect; nearly all actives have a fitted effect of over 55% in size
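Screening of the MLSMR collection measured strand separation of a quenched forked DNA duplex (100 nM) by 20 nM WRN with 2 mM ATP, all final. Compounds were preincubated with enzyme 15 min at room temperature.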
Pol iota inh: inhibitors of human DNA polymerase iota; Q9UNA4; Pol iota fluorescent replication assay, 10 min; Potency, µM (series often up to 115 µM), for the others: at the highest dose activity, negative = inhibition, usual class: inhibitors; 390,000 compounds, 1% hits; note: potency is the fitted concentration of half-maximal effect
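Fluorescent replication assay read twice, at 0 min and 10 min after adding 50 nM (final) substrate. Enzyme (10 nM) and compounds were first incubated 15 min at room temperature; enzyme-free buffer wells were negative controls.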
Starred values were filed as active, the others as inactive; ! = repeats disagree; [ ] = another dose, or the depositor's remark. Unless noted, calls come from the whole dose curve; as a rule, active = well fitted curve in the direction sought with a large enough effect; inconclusive = small, poorly fitted or top-dose-only effect, or another doubt; inactive = no such curve, though single readings can be large; an effect the other way counts as inactive or inconclusive.

Results for COc1cc(NC(=O)Cn2c([N+](=O)[O-])cnc2C)c(OC)cc1Cl ?
Pol eta inh: -7.3%; Pol kappa inh: 10.1%; POLB inh: 48.0%; PI5P4K alpha inh: 2.0; WRN inhibitor: 1.8%; Pol iota inh: 3.2%

Results for Cc1cccc(NC(=O)CSc2nnc(-c3ccco3)c(-c3ccco3)n2)c1C ?
Pol eta inh: 12.6µM*; Pol kappa inh: 31.6µM*; POLB inh: 22.4µM*; PI5P4K alpha inh: -77.4*; WRN inhibitor: 31.6µM*; Pol iota inh: 2µM*

How did CCN(Cc1cccc(S(=O)(=O)O)c1)c1ccc(C(=C2C=CC(=[N+](CC)Cc3cccc(S(=O)(=O)O)c3)C=C2)c2ccc(O)cc2S(=O)(=O)O)cc1 do in these assays?
Pol kappa inh: 2.82µM*; Pol iota inh: 2.24µM*

What do the screens show for `COc1cc2nc(N(C)C)nc(NC3CCN(C)CC3)c2cc1OC`?
Pol kappa inh: inconclusive; Pol iota inh: 25.1µM*

How did Cc1cc2oc(C(=O)Nc3ccc(S(=O)(=O)Nc4onc(C)c4C)cc3)cc(=O)c2cc1C do in these assays?
Pol eta inh: 79.4µM*; Pol kappa inh: 0.0%; POLB inh: -3.5%; Pol iota inh: inconclusive

What do the screens show for `O=C(CC[C@H]1O[C@@H](n2cnc3c(NC(=O)c4ccccc4)ncnc32)[C@H](O)[C@@H]1O)NCCCN1CCCC1=O`?
PI5P4K alpha inh: -1.5; WRN inhibitor: -3.9%

Results for OCCNc1nc(Nc2cc(Cl)ccc2OC2CCCC2)nc(N2CCCC2)n1 ?
Pol eta inh: -17.5%; Pol kappa inh: -18.7%; Pol iota inh: 24.2%

How did Cc1cc(=O)[nH]c2c(N=Nc3ccc(O)cc3)c(N)nn12 do in these assays?
Pol eta inh: -17.8%; Pol kappa inh: 89.1µM*; POLB inh: 2.0%; PI5P4K alpha inh: -21.1; WRN inhibitor: inconclusive; Pol iota inh: inconclusive

What do the screens show for `COc1ccccc1-c1nnc(SC(C)C(=O)Nc2ccc(C(N)=O)cc2)o1` (stereo unspecified)?
Pol eta inh: -18.9%; Pol kappa inh: -4.5%; PI5P4K alpha inh: -1.7; WRN inhibitor: -7.0%; Pol iota inh: 28.8%

How did Cc1[nH]c2ccccc2c1/C=N/NC(=O)c1cccc(Br)c1 do in these assays?
Pol eta inh: inconclusive; Pol kappa inh: -8.3%; POLB inh: inconclusive; PI5P4K alpha inh: -3.5; WRN inhibitor: -13.9%; Pol iota inh: 41.7%

Results for Cc1ccc(CNC(=O)c2ccc3c(=O)n(CCCN4CCCC4=O)c(=S)[nH]c3c2)cc1 ?
Pol eta inh: 3.9%; Pol kappa inh: -7.8%; POLB inh: 31.6µM*; PI5P4K alpha inh: -0.3; WRN inhibitor: -2.7%; Pol iota inh: 29.1%

How did COc1ccc(S(=O)(=O)N(CC(=O)NCc2ccco2)c2ccccc2OC)cc1 do in these assays?
Pol eta inh: inconclusive; Pol kappa inh: inconclusive; POLB inh: inconclusive; PI5P4K alpha inh: inconclusive; WRN inhibitor: -6.9%[11.6 µM]; Pol iota inh: 50.1µM*

Results for N#C/C(=C/c1cn[nH]c1-c1cccc(Br)c1)C(=O)O ?
Pol eta inh: -13.9%; Pol kappa inh: 7.5%; POLB inh: -23.2%; PI5P4K alpha inh: inconclusive; WRN inhibitor: -11.2%; Pol iota inh: -27.2%

How did O=C(O)CC(NC(=O)Cc1ccc([N+](=O)[O-])cc1)c1ccc2c(c1)OCO2 (stereo unspecified) do in these assays?
Pol eta inh: inconclusive; Pol kappa inh: -25.9%; POLB inh: -0.4%; PI5P4K alpha inh: -0.1; WRN inhibitor: -30.3%; Pol iota inh: -23.9%

How did c1ccc(CN(Cc2ccco2)C(c2ccncc2)c2nnnn2C2CCCC2)cc1 (stereo unspecified) do in these assays?
Pol eta inh: 44.7µM*; Pol kappa inh: inconclusive; POLB inh: 16.2%; WRN inhibitor: inconclusive; Pol iota inh: inconclusive

How did Cc1c(Cl)cccc1NC(=O)CNc1cccc(S(=O)(=O)N(C)C)c1 do in these assays?
Pol eta inh: -11.3%; Pol kappa inh: -5.9%; POLB inh: 79.4µM*; PI5P4K alpha inh: -7.6; WRN inhibitor: -4.6%; Pol iota inh: 10.8%

How did O=C(O)c1c(Cl)c(Cl)c(Cl)c(Cl)c1-c1c2cc(I)c(=O)c(I)c-2oc2c(I)c(O)c(I)cc12 do in these assays?
Pol kappa inh: 11.9µM*

Results for CC1CCC(NC(=O)CN2C(=O)NC3(CCCCC3C)C2=O)CC1 (stereo unspecified) ?
Pol eta inh: -6.4%; Pol kappa inh: -5.6%; PI5P4K alpha inh: -0.4; WRN inhibitor: 3.4%; Pol iota inh: -6.7%

How did Cc1c(NS(=O)(=O)c2cc(C(=O)NCc3cccc(Cl)c3)ccc2Cl)c(=O)n(-c2ccccc2)n1C do in these assays?
Pol eta inh: -21.3%; Pol kappa inh: -10.3%; PI5P4K alpha inh: 5.2; WRN inhibitor: -11.7%; Pol iota inh: 28.0%

What do the screens show for `CC(=O)Nc1ccc(S(=O)(=O)Oc2cccc(/C=C3\SC(N)=NC3=O)c2)cc1`?
Pol eta inh: -1.1%; Pol kappa inh: 7.8%; POLB inh: -7.2%; PI5P4K alpha inh: inconclusive; WRN inhibitor: 79.4µM*; Pol iota inh: 62.2%

How did COc1ccc(CCC(=O)NCc2ccco2)cc1 do in these assays?
Pol eta inh: 20µM*; Pol kappa inh: inconclusive; POLB inh: 39.8µM*; PI5P4K alpha inh: -28.0; WRN inhibitor: inconclusive; Pol iota inh: -53.2%

How did Cc1ccc2c(c1C)NC(C(=O)O)C1CC=CC21 (stereo unspecified) do in these assays?
Pol eta inh: 3.55µM*; Pol kappa inh: 3.16µM*; POLB inh: 2.51µM*; WRN inhibitor: 39.8µM*; Pol iota inh: inconclusive

How did C=CCn1c(CNC(=O)c2cccs2)nnc1SCC(=O)c1ccc(Br)cc1 do in these assays?
Pol eta inh: -11.9%; Pol kappa inh: -5.7%; POLB inh: 26.5%; WRN inhibitor: 6.5%; Pol iota inh: 0.5%

Results for COc1cccc(/C=C2/CN(C)CC3=C2OC(N)=C(C#N)C3c2cccc(OC)c2)c1 (stereo unspecified) ?
Pol eta inh: -19.9%; Pol kappa inh: -14.8%; POLB inh: 3.1%; PI5P4K alpha inh: -10.2; WRN inhibitor: 79.4µM*; Pol iota inh: -20.4%

What do the screens show for `O=c1[nH]c(=O)c2nc(Br)n(C3OC(CO)C(O)C3O)c2[nH]1` (stereo unspecified)?
Pol kappa inh: -0.3%[60.1 µM]

How did Nc1nc(=S)[nH]c2n[nH]nc12 do in these assays?
Pol kappa inh: 0.0%; Pol iota inh: 39.8µM*

What do the screens show for `CC[C@]12c3[nH]c4cc(-c5ccco5)ccc4c3CCN1C(=O)[C@@H](CC(=O)NCC13CC4CC(CC(C4)C1)C3)C[C@@H]2C(=O)N1CCN(C(=O)C2CC2)CC1`?
Pol eta inh: -13.4%; Pol kappa inh: 6.7%; PI5P4K alpha inh: -20.4; WRN inhibitor: -0.6%; Pol iota inh: -1.0%

How did C#CCOCCOCCOCCNc1nc(N2CCN(C(=O)CCCCCCCCCCNC(=O)Cn3cc(C[C@@H](C)O)nn3)CC2)nc(N2CCN(C(=O)CCCCCCCCCCNC(=O)[C@H](CCCCN)n3cc(CCCC(=O)O)nn3)CC2)n1 do in these assays?
Pol eta inh: 5.0%; Pol kappa inh: -1.1%; PI5P4K alpha inh: -26.4; WRN inhibitor: 1.0%; Pol iota inh: -22.8%
